# Data reported in PubChem BioAssay (Tox21).
# Several values for one entry are separate records, joined by “and”; a condition that tells them apart may be missing. Equal values may be shown once. Results filed as inconclusive are left out. Where a call stands in place of a potency, no number is given. Some compounds were tested as several samples or in several runs, with calls that do not always agree. Activity calls are given as the source filed them. Unless noted, the call rests on the fitted dose curve; in most records, active means well fitted curve in the direction sought with a large enough effect in the repeat runs; inconclusive means weak or mixed curves; inactive means no such curve, though single readings can be large; an effect the other way counts as inactive or inconclusive.
# Columns and labels:
# [1] = target: Nuclear receptor subfamily 1 group I member 2 (Homo sapiens) (UniProt O75469); test: Human pregnane X receptor (PXR) small molecule agonists, qHTS assay (AID 1346982); further: nearly all actives have a fitted effect of over 35% in size; further: potency means the concentration at half of the fitted maximal effect
# Outline: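 PXR-Luc HepG2 cells (CYP3A4 promoter-driven luciferase) were seeded in medium with 5% charcoal-stripped FBS, left 5 hr at 37 C, then exposed to compounds in DMSO for 24 hr. Luminescence was read after ONE-Glo addition.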
# [2] = target: Acetylcholinesterase (Homo sapiens) (UniProt P22303); test: Acetylcholinesterase (AChE) small molecule antagonists: colormetric cell-based qHTS assay (AID 1347395; calls by dose curve; further: nearly all actives have a fitted effect of over 30% in size; further: potency means the concentration at half of the fitted maximal effect)
# Outline: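 SH-SY5Y cells, plated overnight at 37 C, were exposed to compounds for 30 min at 37 C and 5% CO2. Acetylthiocholine plus DTNB was then added, and thiocholine from endogenous AChE was quantified colorimetrically after 90 min at 37 C.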
# [3] = target: Acetylcholinesterase (Homo sapiens) (UniProt P22303); test: Acetylcholinesterase (AChE) small molecule antagonists: enzyme-based qHTS assay (AID 1347397; calls by dose curve; further: nearly all actives have a fitted effect of over 55% in size); settings: Potency: AChE enzyme activity inhibition
# Outline: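 rhAChE 50 mU/mL (dispensed) + cpd or DMSO, 30 min RT; add DTNB/acetylthiocholine cocktail, 10 min RT; colorimetric thiocholine readout. qHTS, 1536-well format.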
# [4] = target: Acetylcholinesterase (Homo sapiens) (UniProt P22303); test: Acetylcholinesterase (AChE) small molecule antagonists: fluorescence cell-based qHTS assay (AID 1347398; calls by dose curve; further: nearly all actives have a fitted effect of over 50% in size; further: potency means the concentration at half of the fitted maximal effect); settings: Potency: AChE activity
# Outline: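 Read-out is Thiolite Green fluorescence at Ex/Em = 490/520 nm, formed by reaction with thiocholine released when cellular AChE in SH-SY5Y cells hydrolyzes acetylthiocholine. Compounds were preincubated 30 min at 37 C before substrate.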
# [5] = target: Acetylcholinesterase (Homo sapiens) (UniProt P22303); test: Acetylcholinesterase (AChE) small molecule antagonists: enzyme-based qHTS assay with human liver microsomes (AID 1347399; calls by dose curve; further: nearly all actives have a fitted effect of over 60% in size); settings: Potency: qHTS inhibition
# Outline: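 Recombinant human AChE (50 mU/mL in the enzyme mix) and human liver microsomes (0.25 mg/mL final) were preincubated with compound and NADPH (0.25 mg/mL final) for 30 min at 37 C. Acetylthiocholine/DTNB was then added; thiocholine was read colorimetrically after 10 min at room temperature.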
# [6] = target: Cytochrome P450 2D6 (Homo sapiens) (UniProt P10635); test: Cytochrome P450 Family 2 Subfamily D Member 6 (CYP2D6) small molecule antagonists: luciferase reporter qHTS assay (AID 1671196); further: nearly all actives have a fitted effect of over 50% in size; further: potency means the concentration at half of the fitted maximal effect
# Outline: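 CYP2D6 enzyme–substrate mix was held with compound for 10 min at room temperature, then NADPH regeneration solution was added and the reaction ran 1 h at room temperature. Luciferin product was detected by luminescence after 20 min with detection reagent.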
# [7] = target: Cytochrome P450 2C19 (Homo sapiens) (UniProt P33261); test: Cytochrome P450 Family 2 Subfamily C Member 19 (CYP2C19) small molecule antagonists: luciferase reporter qHTS assay (AID 1671197); further: nearly all actives have a fitted effect of over 65% in size; further: potency means the concentration at half of the fitted maximal effect
# Outline: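 CYP2C19 P450-Glo, 1536-well qHTS. Cpd + enzyme/proluciferin substrate 10 min RT; + NADPH regen, 37C 1 h; stop with luciferin detection reagent, 20 min RT, luminescence (RLU). Pos ctrl ketoconazole.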
# [8] = target: Cytochrome P450 2C9 (Homo sapiens) (UniProt P11712); test: Cytochrome P450 Family 2 Subfamily C Member 9 (CYP2C9) small molecule antagonists: luciferase reporter qHTS assay (AID 1671198); further: nearly all actives have a fitted effect of over 50% in size; further: potency means the concentration at half of the fitted maximal effect
# Outline: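 Enzyme-substrate mix preincubated with compound 10 min at room temperature; reaction started with NADPH regeneration solution, 1 h 37C. Luminescent luciferin product read after 20 min detection reagent.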
# [9] = target: Cytochrome P450 1A2 (Homo sapiens) (UniProt P05177); test: Cytochrome P450 Family 1 Subfamily A Member 2 (CYP1A2) small molecule antagonists: luciferase reporter qHTS assay (AID 1671199); further: nearly all actives have a fitted effect of over 50% in size; further: potency means the concentration at half of the fitted maximal effect
# Outline: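 Human CYP1A2 activity measured with a P450-Glo proluciferin substrate; compounds in DMSO preincubated 10 min at room temperature with enzyme-substrate mix, then NADPH regeneration system added for 1 h. Luciferin detection reagent, 20 min, luminescence read.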
# [10] = target: Voltage-gated inwardly rectifying potassium channel KCNH2 (Homo sapiens) (UniProt Q12809); test: Human Ether-a-go-go-Related Gene (hERG) channel small molecule antagonists: fluorescence cell-based qHTS assay (AID 1671200)
# Outline: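 U2OS cells expressing the channel were plated at 1000 cells/well, incubated overnight at 37 C, then loaded with FluxOR II thallium-sensitive dye for 1 h at room temperature in the dark, with a further 10 min at room temperature before stimulation.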
# [11] = target: Cytochrome P450 3A4 (Homo sapiens) (UniProt P08684); test: Cytochrome P450 Family 3 Subfamily A Member 4 (CYP3A4) small molecule antagonists: luciferase reporter qHTS assay (AID 1671201)
# Outline: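 P450-Glo CYP3A4 system with proluciferin substrate; compounds preincubated 10 min RT with enzyme-substrate mix, then NADPH regeneration added for 1 h RT. Detection reagent 20 min, luminescence read as relative luminescence units.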
# [12] = target: Nuclear receptor subfamily 1 group I member 2 (Rattus norvegicus) (UniProt Q9R1A7); test: Rat pregnane X receptor (rPXR) activation by small molecules, qHTS assay (AID 1346983); settings: rPXR luciferase reporter cells, One-Glo luminescence, 24 h; stronger effect = higher value; further: nearly all actives have a fitted effect of over 20% in size
# Outline: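 Luminescent readout (One-Glo luciferase, 30 min room temperature) followed 24 hr compound treatment at 37 C of rPXR cells plated 2,000 per well and preincubated 5hr; qHTS format with compounds delivered in DMSO.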
# Chain of Cytochrome P450 3A4 (Homo sapiens) (P08684 whole entry, looked up): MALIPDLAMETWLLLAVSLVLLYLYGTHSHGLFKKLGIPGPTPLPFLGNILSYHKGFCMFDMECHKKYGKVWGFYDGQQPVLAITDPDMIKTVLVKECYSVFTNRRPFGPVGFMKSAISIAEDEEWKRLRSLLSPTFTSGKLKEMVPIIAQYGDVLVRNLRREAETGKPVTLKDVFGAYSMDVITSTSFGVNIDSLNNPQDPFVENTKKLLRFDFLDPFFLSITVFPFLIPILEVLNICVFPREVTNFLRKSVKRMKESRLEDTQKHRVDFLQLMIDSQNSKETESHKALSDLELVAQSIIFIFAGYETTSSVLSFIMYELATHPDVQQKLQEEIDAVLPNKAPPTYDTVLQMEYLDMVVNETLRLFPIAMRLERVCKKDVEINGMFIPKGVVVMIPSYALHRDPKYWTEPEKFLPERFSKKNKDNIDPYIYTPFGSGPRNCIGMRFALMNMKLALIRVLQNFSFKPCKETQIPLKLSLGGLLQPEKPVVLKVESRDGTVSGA
# Chain of Cytochrome P450 2C19 (Homo sapiens) (P33261 whole entry, looked up): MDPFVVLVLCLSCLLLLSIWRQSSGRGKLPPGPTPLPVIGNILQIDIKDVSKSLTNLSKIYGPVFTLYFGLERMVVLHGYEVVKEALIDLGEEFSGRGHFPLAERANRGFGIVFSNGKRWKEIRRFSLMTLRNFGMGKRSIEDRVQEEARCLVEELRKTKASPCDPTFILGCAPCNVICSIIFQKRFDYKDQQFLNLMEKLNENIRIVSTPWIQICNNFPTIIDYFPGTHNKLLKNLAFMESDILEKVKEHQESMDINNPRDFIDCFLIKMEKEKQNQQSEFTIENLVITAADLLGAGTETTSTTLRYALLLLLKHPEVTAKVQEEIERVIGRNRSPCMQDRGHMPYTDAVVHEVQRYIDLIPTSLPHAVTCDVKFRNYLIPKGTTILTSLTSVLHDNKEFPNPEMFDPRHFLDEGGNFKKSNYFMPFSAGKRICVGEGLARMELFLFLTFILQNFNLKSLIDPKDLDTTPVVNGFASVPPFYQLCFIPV
# Chain of Voltage-gated inwardly rectifying potassium channel KCNH2 (Homo sapiens) (Q12809 whole entry, looked up): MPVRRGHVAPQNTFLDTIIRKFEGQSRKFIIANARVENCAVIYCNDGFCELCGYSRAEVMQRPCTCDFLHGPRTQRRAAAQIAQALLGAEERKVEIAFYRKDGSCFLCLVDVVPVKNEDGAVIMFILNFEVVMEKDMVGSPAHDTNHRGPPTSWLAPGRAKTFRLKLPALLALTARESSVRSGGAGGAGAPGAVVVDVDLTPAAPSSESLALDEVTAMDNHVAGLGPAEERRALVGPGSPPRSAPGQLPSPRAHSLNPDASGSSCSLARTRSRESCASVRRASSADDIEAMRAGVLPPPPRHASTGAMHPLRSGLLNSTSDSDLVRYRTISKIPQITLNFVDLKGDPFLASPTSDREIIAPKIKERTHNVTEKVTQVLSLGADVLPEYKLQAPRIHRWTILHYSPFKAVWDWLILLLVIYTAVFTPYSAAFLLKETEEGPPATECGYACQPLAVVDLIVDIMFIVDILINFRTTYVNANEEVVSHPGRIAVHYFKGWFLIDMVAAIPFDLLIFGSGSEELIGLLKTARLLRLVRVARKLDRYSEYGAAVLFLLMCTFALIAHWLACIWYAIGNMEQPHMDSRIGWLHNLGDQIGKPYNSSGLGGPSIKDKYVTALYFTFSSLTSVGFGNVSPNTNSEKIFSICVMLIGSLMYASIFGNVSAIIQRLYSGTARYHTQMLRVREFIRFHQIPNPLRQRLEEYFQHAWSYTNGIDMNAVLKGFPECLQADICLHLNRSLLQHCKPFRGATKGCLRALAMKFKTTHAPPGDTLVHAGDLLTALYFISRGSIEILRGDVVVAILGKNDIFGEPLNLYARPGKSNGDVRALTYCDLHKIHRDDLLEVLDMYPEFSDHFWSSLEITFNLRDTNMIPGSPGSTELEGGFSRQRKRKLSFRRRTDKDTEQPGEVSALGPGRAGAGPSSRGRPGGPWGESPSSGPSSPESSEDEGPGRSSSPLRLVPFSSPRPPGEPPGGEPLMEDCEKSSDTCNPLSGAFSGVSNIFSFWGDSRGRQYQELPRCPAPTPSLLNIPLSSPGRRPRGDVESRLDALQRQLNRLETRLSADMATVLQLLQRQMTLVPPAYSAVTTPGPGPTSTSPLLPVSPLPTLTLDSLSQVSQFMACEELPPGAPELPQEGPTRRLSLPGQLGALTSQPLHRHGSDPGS
# Chain of Acetylcholinesterase (Homo sapiens) (P22303 whole entry, looked up): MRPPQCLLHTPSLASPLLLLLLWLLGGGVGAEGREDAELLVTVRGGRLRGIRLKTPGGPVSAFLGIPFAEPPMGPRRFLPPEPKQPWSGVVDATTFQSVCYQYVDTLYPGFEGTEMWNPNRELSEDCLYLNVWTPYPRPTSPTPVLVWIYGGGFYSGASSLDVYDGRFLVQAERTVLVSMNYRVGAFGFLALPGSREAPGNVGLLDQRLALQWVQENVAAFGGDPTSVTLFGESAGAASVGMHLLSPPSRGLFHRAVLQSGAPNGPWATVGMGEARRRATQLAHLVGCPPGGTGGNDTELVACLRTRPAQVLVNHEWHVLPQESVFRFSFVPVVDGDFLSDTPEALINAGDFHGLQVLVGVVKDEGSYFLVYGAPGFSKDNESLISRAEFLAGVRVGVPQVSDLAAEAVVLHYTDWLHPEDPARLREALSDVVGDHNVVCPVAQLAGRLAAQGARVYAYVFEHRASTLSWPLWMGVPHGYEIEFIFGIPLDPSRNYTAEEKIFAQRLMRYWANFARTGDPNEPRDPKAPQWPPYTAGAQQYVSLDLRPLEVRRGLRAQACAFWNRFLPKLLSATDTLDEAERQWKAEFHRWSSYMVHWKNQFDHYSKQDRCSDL
# Chain of Cytochrome P450 1A2 (Homo sapiens) (P05177 whole entry, looked up): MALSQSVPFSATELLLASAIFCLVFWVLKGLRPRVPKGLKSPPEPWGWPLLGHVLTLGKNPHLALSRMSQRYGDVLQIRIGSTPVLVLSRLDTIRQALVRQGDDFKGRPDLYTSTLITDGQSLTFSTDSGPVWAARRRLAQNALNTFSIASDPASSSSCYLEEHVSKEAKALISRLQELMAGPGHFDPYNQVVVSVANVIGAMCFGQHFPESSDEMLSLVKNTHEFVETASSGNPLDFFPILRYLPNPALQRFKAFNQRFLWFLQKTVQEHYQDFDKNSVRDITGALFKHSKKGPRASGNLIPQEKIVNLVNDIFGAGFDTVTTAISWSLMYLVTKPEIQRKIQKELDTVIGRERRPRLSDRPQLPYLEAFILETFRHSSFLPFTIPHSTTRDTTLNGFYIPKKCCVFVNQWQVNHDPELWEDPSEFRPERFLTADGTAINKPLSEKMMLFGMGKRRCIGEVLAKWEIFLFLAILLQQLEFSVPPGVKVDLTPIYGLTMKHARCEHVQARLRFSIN
# Chain of Cytochrome P450 2C9 (Homo sapiens) (P11712 whole entry, looked up): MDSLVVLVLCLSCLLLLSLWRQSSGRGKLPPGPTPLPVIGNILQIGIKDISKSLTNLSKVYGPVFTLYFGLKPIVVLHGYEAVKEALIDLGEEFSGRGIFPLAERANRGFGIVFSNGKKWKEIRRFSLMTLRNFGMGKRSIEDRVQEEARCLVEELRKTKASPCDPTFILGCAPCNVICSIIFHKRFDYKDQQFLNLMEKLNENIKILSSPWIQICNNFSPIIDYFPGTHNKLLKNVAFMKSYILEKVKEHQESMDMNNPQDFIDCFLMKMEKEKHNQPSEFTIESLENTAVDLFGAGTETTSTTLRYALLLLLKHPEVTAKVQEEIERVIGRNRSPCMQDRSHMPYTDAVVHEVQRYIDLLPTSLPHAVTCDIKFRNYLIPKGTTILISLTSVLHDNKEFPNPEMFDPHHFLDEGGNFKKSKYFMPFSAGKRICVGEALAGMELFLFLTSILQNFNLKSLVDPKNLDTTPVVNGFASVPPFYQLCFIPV
# Chain of Nuclear receptor subfamily 1 group I member 2 (Homo sapiens) (O75469 whole entry, looked up): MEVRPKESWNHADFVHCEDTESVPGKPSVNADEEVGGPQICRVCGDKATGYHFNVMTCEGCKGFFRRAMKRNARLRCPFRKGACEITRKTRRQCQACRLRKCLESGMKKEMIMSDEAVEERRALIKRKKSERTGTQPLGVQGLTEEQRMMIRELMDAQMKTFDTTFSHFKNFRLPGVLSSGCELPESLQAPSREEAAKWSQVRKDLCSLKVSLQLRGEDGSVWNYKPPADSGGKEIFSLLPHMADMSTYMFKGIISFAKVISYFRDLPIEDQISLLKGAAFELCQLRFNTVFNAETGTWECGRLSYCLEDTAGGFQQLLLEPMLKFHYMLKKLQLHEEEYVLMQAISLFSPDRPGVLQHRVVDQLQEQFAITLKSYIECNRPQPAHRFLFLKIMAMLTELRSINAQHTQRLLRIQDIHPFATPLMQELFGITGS
# Chain of Cytochrome P450 2D6 (Homo sapiens) (P10635 whole entry, looked up): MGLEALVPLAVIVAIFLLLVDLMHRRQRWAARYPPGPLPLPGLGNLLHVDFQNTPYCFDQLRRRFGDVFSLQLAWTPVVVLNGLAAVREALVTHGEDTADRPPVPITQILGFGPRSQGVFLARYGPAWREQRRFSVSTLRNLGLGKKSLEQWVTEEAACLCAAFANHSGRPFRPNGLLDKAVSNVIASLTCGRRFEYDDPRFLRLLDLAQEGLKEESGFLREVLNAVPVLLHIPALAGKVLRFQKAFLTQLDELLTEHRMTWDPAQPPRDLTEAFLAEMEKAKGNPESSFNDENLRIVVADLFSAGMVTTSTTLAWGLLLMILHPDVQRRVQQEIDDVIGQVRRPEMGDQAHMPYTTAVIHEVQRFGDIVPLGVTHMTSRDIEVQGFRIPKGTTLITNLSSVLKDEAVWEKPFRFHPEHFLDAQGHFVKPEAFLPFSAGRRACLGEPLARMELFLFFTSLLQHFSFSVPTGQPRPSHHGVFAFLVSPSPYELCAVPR
SMILES,Potency [1],Potency [2],Potency [3],Potency [4],Potency [5],Potency [6],Potency [7],Potency [8],Potency [9],Potency [10],Potency [11],max activation [12]
O=P1(N(CCCl)CCCl)NCCCO1 (configuration not stated),inactive,inactive,inactive,inactive,inactive,inactive,71.8 µM (active) and inactive,inactive,inactive,inactive,,
O=C(O)CCl,inactive,inactive,inactive,inactive,inactive,inactive,inactive,inactive,inactive,,inactive,
CCCC[n+]1cccc(C)c1,inactive,,,,,inactive,inactive,inactive,inactive,,,
CCCCCCn1cc[n+](C)c1,inactive and 12.4 µM (active) and 7.57 µM (active),,,,,,inactive and 23.4 µM (active),inactive,inactive,,,
CC[n+]1ccccc1,inactive and 1.21 µM (active),inactive,inactive,inactive,inactive,inactive,inactive and 3.96 µM (active),inactive and 9.94 µM (active),inactive,inactive,,
CCCCCCCCCCn1cc[n+](C)c1,,39.8 µM (active) [middle of 6 runs],,35.7 µM (active) [middle of 6 runs],inactive,,40.3 µM (active) and 3.26 µM (active) and inactive,5.7 µM (active) and inactive and 32.6 µM (active),36 µM (active) and 32.6 µM (active),,,
CC[N+](CC)(CC)CC,,,,,,,,,,inactive,,-1.28% (inactive)
O=C(O)COc1ccc(Cl)cc1Cl,inactive,inactive,inactive,inactive,inactive,inactive and 35.6 µM (active),70.7 µM (active) and inactive,,31.6 µM (active) and inactive,inactive,,
O=[N+]([O-])O,,,,,,,,,,inactive,,
